What all share (type): functional
Assay [1] concerns the target Solute carrier family 2, facilitated glucose transporter member 1 (Homo sapiens) (UniProt P11166). Nature of the assay: ST_JUDE_LEISH: Cytotoxicity at 2uM final concentration against transgenic Leishmania Mexicana promastigotes LmGLUT1 that are glucose transport deficient and complemented with the human glucose transporter GLUT1. Activity is measured by DNA content using SYBR green in vitro.

The target in assay [2] is Hexose transporter 1 (Plasmodium falciparum) (UniProt O97467). Nature of the assay: ST_JUDE_LEISH: Cytotoxicity at 2uM final concentration against transgenic Leishmania Mexicana promastigotes LmPfHT that are glucose transport deficient and complemented with the Plasmodium falciparum hexose transporter. Activity is measured by DNA content using SYBR green in vitro.
In assay [3] the target is Glucose transporter (Leishmania mexicana) (UniProt O61059). Nature of the assay: ST_JUDE_LEISH: Cytotoxicity at 2uM final concentration against transgenic Leishmania Mexicana promastigotes LmGT2 that are glucose transport deficient and complemented with the L. Mexicana glucose transporter 2. Activity is measured by DNA content using SYBR green in vitro.

SMILES strings stand for the structures.

Solute carrier family 2, facilitated glucose transporter member 1 (Homo sapiens), sequence (P11166 whole entry): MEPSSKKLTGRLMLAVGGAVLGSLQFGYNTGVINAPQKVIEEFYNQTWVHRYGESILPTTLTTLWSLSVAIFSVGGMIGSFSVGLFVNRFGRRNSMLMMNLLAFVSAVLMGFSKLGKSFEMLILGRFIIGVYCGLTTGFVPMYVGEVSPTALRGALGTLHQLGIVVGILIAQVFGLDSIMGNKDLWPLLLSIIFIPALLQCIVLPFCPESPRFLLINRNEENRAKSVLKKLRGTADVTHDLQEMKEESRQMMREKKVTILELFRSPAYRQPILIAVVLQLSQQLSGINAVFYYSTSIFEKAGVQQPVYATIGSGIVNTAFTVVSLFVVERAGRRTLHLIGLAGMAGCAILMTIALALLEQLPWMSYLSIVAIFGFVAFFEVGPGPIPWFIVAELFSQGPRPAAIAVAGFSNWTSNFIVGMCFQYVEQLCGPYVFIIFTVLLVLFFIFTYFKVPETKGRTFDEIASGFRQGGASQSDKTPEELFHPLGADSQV

Consider `CCOC(=O)NCC(=O)Nc1cccc(-c2cccc(-c3nc4cccc(C)c4[nH]3)c2)c1`, for which the figures for the inhibition in assay [1], in assay [2] and in assay [3] were 1.11%, 1.64% and 1.12%, respectively.

Turning to `O=C(c1cc(C(=O)Nc2ccccc2)c(=O)n(-c2ccccc2)c1)c1cc(Cl)ccc1O`, the results for the inhibition in assay [1], in assay [2] and in assay [3] were 3.8%, 3.56% and 2.58%, respectively.

Turning to `Oc1ccc(OCc2ccccn2)cc1`, the inhibition amounted to 3.05% in assay [1], 6.09% in assay [2] and 4.04% in assay [3].

For `NC(=O)c1cccc(Nc2nccc(Nc3ccc4[nH]c(-c5ccccc5)cc4c3)n2)c1`, the inhibition in assay [1] was -0.28%; in assay [2], 0.57%; in assay [3], 1.6%.

Consider `NC(=O)c1ccccc1OCC(=O)Nc1cccc(-c2ccc(-c3nc4ccccc4[nH]3)cc2)c1`, for which the inhibition was determined as 8.01% in assay [1], 6.11% in assay [2] and 2.43% in assay [3].

`COc1ccc(CNc2nc(NCc3ccccc3)c3cc(OC)c(OC)cc3n2)cc1OC`: the inhibition in assay [1] came to 4.35%; in assay [2], 5.92%; in assay [3], 0.89%.

In the case of `O=C(Nc1ccccc1F)N(CCCn1ccnc1)Cc1csc(-c2ccc(CNCc3ccccc3)cc2)n1`, the inhibition in assay [1] is -0.67%; in assay [2] it was 0.06%; in assay [3], 3.14%.

As to `COc1cc(Cc2cnc(N)nc2N)cc(OCCCS(=O)(=O)O)c1OC`, the inhibition in assay [1] was determined as 4.25%; in assay [2], 2.33%; in assay [3] it was 3.36%.

As to `CC1(C)CCCN(Cc2c(O)ccc3c(O)c(-c4nc5ccccc5s4)c(=N)oc23)C1`, the inhibition was 4.5% in assay [1], 1.38% in assay [2] and -2.9% in assay [3].

For the molecule `COc1ccc(NC(=O)/C=C/c2ccc(-c3ccc(-c4noc(C)n4)cc3)cc2)cc1OCCN(C)C`, the inhibition in assay [1] is -0.19%; in assay [2], 2.25%; in assay [3], 0.27%.

Regarding `CCCC(C)c1cnc2nc(N)nc(N)c2c1C` (stereo not drawn), the inhibition in assay [1] worked out at 3.61%; in assay [2] it was 4.91%; in assay [3] it was 4.24%.

In the case of `COc1ccc2nccc([C@@H](O)CN3CCC(NC(=O)/C=C/c4cccc(C)c4)CC3)c2c1`, the inhibition in assay [1] was found to be 11%; in assay [2], 9.47%; in assay [3], 3.43%.

With `CCCCc1ccc(-c2nc(NC(=O)Nc3[nH]c(-c4ccccc4)nc3C(=O)OCC)c(C(=O)OCC)[nH]2)cc1`, the inhibition is 3.65% in assay [1], 0.82% in assay [2] and -0.95% in assay [3].

As for `C=CCOc1ccc(Cc2cnc(N)nc2N)cc1CCC`, the inhibition in assay [1] is 3.94%; in assay [2], 4.62%; in assay [3], 1.19%.

Consider `CC(C)c1ccc(NC(=O)c2ccc(C(=O)NC3CCN(CC4CCCCC4)CC3)cc2)cc1`, for which the inhibition in assay [1] was 0.94%; in assay [2] it was -0.49%; in assay [3], 0.52%.

`COc1cccc(-c2csc(C(=O)NCC3CCN(Cc4ccc(C(C)C)cc4)C3)c2)c1` (stereo not drawn): the inhibition was -0.64% in assay [1], -1.41% in assay [2] and 0.03% in assay [3].

For the molecule `Cc1ccc(-c2nn3c(O)c4c(nc3c2C)CCCC4)cc1`, the inhibition in assay [1] is -0.48%; in assay [2], 1.68%; in assay [3], 1.28%.

For the molecule `CN(CC1CCC(NC(=O)/C=C/c2ccc(Cl)c(Cl)c2)CC1)C1CCC(c2c[nH]c3ccccc23)CC1` (stereo not drawn), the figures for the inhibition in assay [1], in assay [2] and in assay [3] were -0.25%, 0.8% and 2.15%, respectively.

`CC(C)c1ccc(C=CC(=O)N2CCC(CCN3CCC(c4c[nH]c5ccccc45)CC3)CC2)cc1`: the inhibition is -1.34% in assay [1], -1.09% in assay [2] and -0.06% in assay [3].

Regarding `COc1cc2c(cc1N1CCN(C)CC1)N(C(=O)Nc1ccc(-c3ccncc3)c(Cl)c1Cl)CC2`, the inhibition came out at 0.34% in assay [1], 0.34% in assay [2] and 0.64% in assay [3].

For `CN1CCN(Cc2cccc(-c3ccc4c(Nc5ccc(Oc6cccnc6)cc5)ccnc4c3)c2)CC1`, the inhibition in assay [1] was 4.73%; in assay [2], 5.64%; in assay [3] it was 4.34%.

Take `COc1ccc2ncc(F)c(CCN3CCC(NCc4cc(C)c5c(c4)OCCO5)CC3)c2n1`: the figures for the inhibition in assay [1], in assay [2] and in assay [3] were 11.1%, 15.4% and 5.07%, respectively.

Regarding `Nc1nc(N)c(-c2ccccc2)c(=O)[nH]1`, the inhibition in assay [1] was 4.51%; in assay [2], 3.54%; in assay [3] it was 1.16%.

Take `Cc1nc(Nc2ccncc2)cc(-c2ccncc2)n1`: the inhibition was found to be 0.59% in assay [1], 4.18% in assay [2] and 2.92% in assay [3].

In the case of `CCOc1ccc(Nc2nc(N)c3ccccc3n2)cc1`, the inhibition in assay [1] worked out at 12.3%; in assay [2], 10.3%; in assay [3], 6.25%.

Turning to `COc1ccc(CCNCCCCCNCCc2ccc(Cl)cc2)cc1OC`, the inhibition was 7.58% in assay [1], 6.09% in assay [2] and 6.63% in assay [3].

As to `NC1=NC(Cc2ccccc2)(c2ccncc2)C(=O)N1CCCc1ccccc1` (stereo not drawn), the figures for the inhibition in assay [1], in assay [2] and in assay [3] were 3.32%, 3.32% and 2.03%, respectively.

For `N=C(N)NCCN(Cc1ccccc1)c1ccccc1`, the results for the inhibition in assay [1], in assay [2] and in assay [3] were 2.42%, 1.13% and 2.3%, respectively.

Consider `Oc1ccc(CCNCCCCNCCc2ccc(Cl)cc2)cc1O`, for which the inhibition was -1.52% in assay [1], 1.57% in assay [2] and -2.55% in assay [3].

For `COc1ccc(-c2ccc(S(=O)(=O)Nc3cc4c(cc3OC(C)C)CCN(C)CC4)cc2)cc1`, the inhibition in assay [1] was determined as 1.81%; in assay [2] it was 2.48%; in assay [3] it was 1.21%.

`NS(=O)(=O)c1cccc(Nc2nc(N[C@@H]3CCNC3)nc3cc[nH]c(=O)c23)c1`: the inhibition is 4.84% in assay [1], 2.08% in assay [2] and -3% in assay [3].

Take `O=C(CSc1nn(-c2ccccc2)c(=S)s1)c1c[nH]c2ccccc12`: the figures for the inhibition in assay [1], in assay [2] and in assay [3] were 2.16%, 2.64% and 2.3%, respectively.

For the molecule `CN(C)CCCNc1ccnc2cc(Cl)ccc12`, the values for the inhibition in assay [1], in assay [2] and in assay [3] were 1.15%, 0.62% and -1.76%, respectively.

Turning to `CS(=O)(=O)Cc1ccc(Nc2nccc(-c3c(-c4cccc(NC(=O)C5CCCCC5)c4)nn4ncccc34)n2)cc1`, the inhibition in assay [1] is 3.22%; in assay [2] it was 5.62%; in assay [3], 1.63%.

Take `C/C=C/C=C/C1=NCCc2cc(OCCC)ccc21`: the inhibition in assay [1] stood at 71.8%; in assay [2], 74.1%; in assay [3], 17.7%.

For the molecule `C=Cc1sc(CNCCCNc2cc(=O)c3ccccc3[nH]2)c(C)c1Br`, the inhibition in assay [1] was 0.34%; in assay [2], 0.27%; in assay [3] it was -0.58%.

Take `CCOC(=O)c1ccc(NC(=O)Nc2ccc(-c3ccc(-c4nc5cccc(C)c5[nH]4)s3)cc2)cc1`: the inhibition was 1.67% in assay [1], 0.41% in assay [2] and 0.88% in assay [3].

For the molecule `Cc1cccc2nc(-c3ccc(-c4ccc(CN5CCC(CCN6CCCCC6)CC5)cc4)cc3)[nH]c12`, the inhibition was 8.93% in assay [1], 7.95% in assay [2] and -1.41% in assay [3].

Turning to `NC(=O)c1ccsc1NC(=O)CNC(c1ccccc1)c1ccccc1`, the inhibition came to 2.02% in assay [1], 3.09% in assay [2] and 1.15% in assay [3].

In the case of `CCOc1ccc2c(=NN=Cc3cc(OC)c(OC)cc3OC)cc(C)[nH]c2c1`, the values for the inhibition in assay [1], in assay [2] and in assay [3] were 3.1%, 2.65% and -1.87%, respectively.

For the molecule `Cc1cccc(CNc2nc(C)cc(N[C@@H](Cc3ccccc3)C(=O)NCCc3ccccc3)n2)c1`, the inhibition is 3.88% in assay [1], 3.72% in assay [2] and 0.77% in assay [3].

Take `CCNc1cc(C(=O)N[C@@H](Cc2ccccc2)[C@H](O)CNC2CCCCC2)cc(N2CCCCS2(=O)=O)c1`: the inhibition turned out to be 8.15% in assay [1], 4.98% in assay [2] and 7.3% in assay [3].

For `CN1CCN(c2ccc(Nc3c4ccccc4nc4ccccc34)cc2)CC1`, the inhibition in assay [1] came out at 7.02%; in assay [2] it was 6.39%; in assay [3], 5.74%.

As for `O=C(/C=C/c1ccc(Cl)c(Cl)c1)N1CCC(CCN2CCC(c3c[nH]c4ccccc34)CC2)CC1`, the inhibition in assay [1] was -0.41%; in assay [2], 0.94%; in assay [3], 0.41%.

As to `Cc1cnc(NCC2CCCCC2)nc1N[C@@H](CC(C)C)C(=O)Nc1ccccc1`, the figures for the inhibition in assay [1], in assay [2] and in assay [3] were 2.17%, 1.5% and 0.65%, respectively.

As to `COCCn1c(-c2cccc(Cl)c2)nn(-c2ccc([N+](=O)[O-])cc2C#N)c1=S`, the inhibition in assay [1] is 3.84%; in assay [2], -0.81%; in assay [3], 3.5%.

As to `Nn1c(=O)oc2ccc(Cl)cc2c1=O`, the inhibition in assay [1] was 4.15%; in assay [2], 10.4%; in assay [3] it was 10%.

As for `CN(C)CCOc1ccc(-c2cc(-c3ccncc3)c(-c3ccc(Cl)c(O)c3)o2)cc1`, the values for the inhibition in assay [1], in assay [2] and in assay [3] were 1.31%, 1.64% and 0.33%, respectively.

With `COc1ccccc1Nc1nc(C)cc(NCc2ccc(-c3c(C)noc3C)cc2)n1`, the values for the inhibition in assay [1], in assay [2] and in assay [3] were 19.5%, 9.8% and 0.51%, respectively.

Regarding `NCc1ccc(CNCc2cccc(-c3cccc(-c4nc5ccccc5[nH]4)c3)c2)cc1`, the inhibition in assay [1] was 1.02%; in assay [2], -3.61%; in assay [3] it was 3.76%.

Take `CCOC(=O)c1ccc(NC(=O)Nc2cccc(-c3cccc(-c4nc5cc(F)ccc5[nH]4)c3)c2)cc1`: the values for the inhibition in assay [1], in assay [2] and in assay [3] were 0.68%, 2.75% and 3.67%, respectively.
